Measurements reported in PubChem BioAssay (NCATS).
Results filed as inconclusive are left out. A number with no mark means an inactive call. The call rests on the fitted dose curve; in most records, active means well fitted inhibition curve with a large enough effect; inconclusive means small, poorly fitted or top-dose-only effect; inactive means no such curve, though single readings can be large or run the other way.

What follows are molecules tested against Protein phosphatase 1D (Homo sapiens) (UniProt O15297) (assay: RapidFire Mass Spectrometry qHTS Assay for Modulators of WT P53-Induced Phosphatase 1 (WIP1) (AID 1347424)). Conditions: WIP1 dephosphorylation of phosphopeptide, RapidFire MS; series mostly up to 63 µM; activity change, negative = inhibition: at the top concentration.
Text: Assay Provider (PI): Nathan Coussens Ph. D.
National Center for Advancing Translational Sciences (NCATS), Rockville, MD
National Institute of Health (NIH), Bethesda, Maryland
WT P53-Induced Phosphatase 1 (WIP1) is a member of the magnesium-dependent serine/threonine protein phosphatase (PPM) family and is induced by P53 in response to DNA damage. In several human cancers, the WIP1 protein is overexpressed, which is generally associated with a worse prognosis. Although WIP1 is an attractive therapeutic target, no potent, selective, and bioactive small-molecule modulator with favorable pharmacokinetics has been reported. Phosphatase enzymes are among the most challenging targets for small molecules because of the difficulty of achieving both modulator selectivity and bioavailability. Another major obstacle has been the availability of robust and physiologically relevant phosphatase assays that are suitable for high-throughput screening.
Here, we describe two orthogonal biochemical WIP1 activity assays that utilize phosphopeptides from native WIP1 substrates. We optimized a RapidFire MS assay to quantify the enzymatically dephosphorylated peptide reaction product in a 384-well format. Additionally, a redshifted Rhodamine-PBP fluorescence assay was optimized in a 1,536-well format to enable real-time WIP1 activity measurements through the detection of the orthogonal reaction product, Pi. We validated these two optimized assays by quantitative high-throughput screening against the National Center for Advancing Translational Sciences (NCATS) Pharmaceutical Collection and used secondary assays to confirm and evaluate inhibitors identified in the primary screen.
SEQUENCE No. (e.g., 1, 2, 3, etc.); […] (e.g., Cells, Incubation, Reagent, etc.); VALUE; DESCRIPTION
1; Reagent; 50 uL; dispensed assay buffer: 0.1% formic acid in water (10 uL : 40 uL) solution in column 1
3; Library Compounds; 63 nL; library compounds in DMSO, columns 3-24
4; Control Compounds; 63 nL; DMSO in wells I-P, columns 1-2, GSK830371 (10 uM, final) in wells A-H, column 2
5; Time; 1 hr; incubation
6; Substrate; 2 uL; VEPPL-pS-QETFS (10 uM) in assay buffer, column 2-24
7; Time; 5 min; incubation
8; Reagent; 2 uL; 0.5% formic acid in water, columns 2-24
9; Reagent; 38 uL; VEPPL-S-QETF*S in 0.1% formic acid, columns 2-24
10; Detection; mass spec; RapidFire mass spectrometry
NOTES (numbers refer to sequence above)
1, 2, 6; dispensed reagent in White Nunc 384-well PP microplates (264573); assay buffer: 50 mM Tris-HCl pH 7.5, 30 mM MgCl2, 1 mM TCEP, 0.1 mM EGTA, 75 ug/mL BSA.
2, 6, 8, 9; Dispensed with BioRaptr (Beckman Coulter)
2, 6, 9; Final concentrations: 10 nM WIP1; 2 uM VEPPL-pS-QETFS; 1 uM VEFFL-S-QETF*S
3 & 4; Kalypsys Pintool transfer (Wako USA), Tip wash sequence: water, DMSO, methanol, 20 sec vacuum dry.
5 & 7; incubation at room temperature
10; RapidFire mass spectrometry read using the Agilent RapidFire 360 (Clausse, 2019)
Clausse V, et al. Physiologically relevant orthogonal assay for the discovery of small-molecule modulators of WIP1 […] in high-throughput screens. J Biol Chem. 2019, 294(46): 17654-17668. doi:10.1074/jbc.RA119.010201

Chain of Protein phosphatase 1D (Homo sapiens) (O15297 whole entry, looked up): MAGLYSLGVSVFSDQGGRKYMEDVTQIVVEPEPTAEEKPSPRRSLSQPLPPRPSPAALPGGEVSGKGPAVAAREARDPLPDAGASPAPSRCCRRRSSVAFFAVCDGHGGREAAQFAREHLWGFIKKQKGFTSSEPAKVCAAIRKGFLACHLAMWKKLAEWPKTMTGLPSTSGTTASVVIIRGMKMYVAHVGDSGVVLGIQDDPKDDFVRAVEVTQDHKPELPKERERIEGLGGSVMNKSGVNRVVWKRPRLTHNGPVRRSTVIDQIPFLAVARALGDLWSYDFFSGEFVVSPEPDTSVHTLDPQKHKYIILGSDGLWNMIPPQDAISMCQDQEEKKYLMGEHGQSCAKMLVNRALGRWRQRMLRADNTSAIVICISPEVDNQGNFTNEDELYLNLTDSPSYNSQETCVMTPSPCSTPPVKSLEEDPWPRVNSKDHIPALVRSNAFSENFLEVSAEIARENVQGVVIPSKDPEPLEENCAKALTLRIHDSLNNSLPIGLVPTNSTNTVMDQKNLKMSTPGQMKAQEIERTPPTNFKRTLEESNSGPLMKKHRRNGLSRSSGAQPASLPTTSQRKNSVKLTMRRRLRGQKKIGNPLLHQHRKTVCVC

**Q.** How did the “activity change, negative = inhibition” value turn out when `CC(=O)NO` was run?
**A.** -18.5%

**Q.** For `O=c1[nH]c(=O)n([C@H]2C[C@H](O)[C@@H](CO)O2)cc1F`, which “activity change, negative = inhibition” value is on record?
**A.** -0.919%

**Q.** For `FC(F)(F)C(F)(F)C(F)(F)C(F)(F)C(F)(F)C(F)(F)C(F)(F)C(F)(F)Br`, which “activity change, negative = inhibition” value is on record?
**A.** 32.5%

**Q.** For `CN1CCN(C2=Nc3cc(F)ccc3Cc3ccccc32)CC1`, which “activity change, negative = inhibition” value is on record?
**A.** 3.61%

**Q.** With `O=C(O)CCC(=O)Nc1ccc(S(=O)(=O)Nc2nccs2)cc1` as the molecule, how does the “activity change, negative = inhibition” value read?
**A.** -14.8%

**Q.** Which “activity change, negative = inhibition” value does the source give for `NC(=O)c1ccccc1O` here?
**A.** 4.38%

**Q.** `CC(C)[N+](C)(C)CC(O)COc1cccc2ccccc12` (stereo not given) was tested. Which “activity change, negative = inhibition” value did it give?
**A.** -5.43%

**Q.** How did the “activity change, negative = inhibition” value turn out when `CC(C)Cc1ccc(CC(=O)O)cc1` was run?
**A.** -4.93%

**Q.** How did the “activity change, negative = inhibition” value turn out when `CCOc1ccc(NC(C)=O)cc1` was run?
**A.** -3.78%

**Q.** `CN1CCN(c2cc3c(cc2F)c(=O)c(C(=O)O)cn3-c2ccc(F)cc2)CC1` was tested. Which “activity change, negative = inhibition” value did it give?
**A.** -4.09%

**Q.** With `COC(=O)C(c1ccccc1Cl)N1CCc2sccc2C1` (stereo not given) as the molecule, how does the “activity change, negative = inhibition” value read?
**A.** 11.6%

**Q.** With `CC(C)(C)NC[C@H](O)COc1nsnc1N1CCOCC1` as the molecule, how does the “activity change, negative = inhibition” value read?
**A.** -16.2%

**Q.** For `CCN(CC)CCNc1ccc(CO)c2sc3ccccc3c(=O)c12`, which “activity change, negative = inhibition” value is on record?
**A.** 9.36%

**Q.** For `Cc1c(-c2ccccc2)oc2c(C(=O)OCCN3CCCCC3)cccc2c1=O`, which “activity change, negative = inhibition” value is on record?
**A.** 1.27%

**Q.** For `O=C(Oc1cccc2cccnc12)c1ccccc1`, which “activity change, negative = inhibition” value is on record?
**A.** -11%

**Q.** For `O=C(Nc1ccc([N+](=O)[O-])cc1)Nc1ccc([N+](=O)[O-])cc1`, which “activity change, negative = inhibition” value is on record?
**A.** -1.72%

**Q.** How did the “activity change, negative = inhibition” value turn out when `N#C/C(=C1\SCC(c2ccccc2Cl)S1)n1ccnc1` (stereo not given) was run?
**A.** -0.0639%

**Q.** Which “activity change, negative = inhibition” value does the source give for `COc1ccc(CN(CCN(C)C)c2ncccn2)cc1` here?
**A.** -7.05%

**Q.** How did the “activity change, negative = inhibition” value turn out when `COc1cc(N)c(Cl)cc1C(=O)NC1CCN(Cc2ccccc2)CC1` was run?
**A.** -5.35%

**Q.** How did the “activity change, negative = inhibition” value turn out when `O=C(CCCN1CC=C(n2c(=O)[nH]c3ccccc32)CC1)c1ccc(F)cc1` was run?
**A.** -19.2%

**Q.** `CNCCc1ccccn1` was tested. Which “activity change, negative = inhibition” value did it give?
**A.** 2.36%

**Q.** How did the “activity change, negative = inhibition” value turn out when `CC(C(=O)O)c1cccc(Oc2ccccc2)c1` (stereo not given) was run?
**A.** -17.8%

**Q.** How did the “activity change, negative = inhibition” value turn out when `O=C1[C@H](CC[C@H](O)c2ccc(F)cc2)[C@@H](c2ccc(O)cc2)N1c1ccc(F)cc1` was run?
**A.** -2.85%

**Q.** `C#C[C@]1(O)CC[C@H]2[C@@H]3CCC4=Cc5oncc5C[C@]4(C)[C@H]3CC[C@@]21C` was tested. Which “activity change, negative = inhibition” value did it give?
**A.** -14.4%

**Q.** Which “activity change, negative = inhibition” value does the source give for `O=C1C(=O)c2ccccc2C(O)=C1C1CCC(c2ccc(Cl)cc2)CC1` (stereo not given) here?
**A.** -0.846%

**Q.** How did the “activity change, negative = inhibition” value turn out when `CCCCNc1ccc(C(=O)OCCOCCOCCOCCOCCOCCOCCOCCOCCOC)cc1` was run?
**A.** 12.7%

**Q.** Which “activity change, negative = inhibition” value does the source give for `CCN(CC)CCNC(=O)COc1ccc(OC)cc1` here?
**A.** -3.8%

**Q.** With `CCN(CC)CCOc1ccc2c(c1)C(=O)c1cc(OCCN(CC)CC)ccc1-2` as the molecule, how does the “activity change, negative = inhibition” value read?
**A.** 3.32%

**Q.** How did the “activity change, negative = inhibition” value turn out when `NS(=O)(=O)c1cc(C(=O)O)cc(N2CCCC2)c1Oc1ccccc1` was run?
**A.** -11%

**Q.** `CC(C)(C)NC[C@H](O)COc1cccc2c1CCCC2=O` was tested. Which “activity change, negative = inhibition” value did it give?
**A.** 3.26%

**Q.** For `CCCCCCCCCCCCSCCOCCO`, which “activity change, negative = inhibition” value is on record?
**A.** 56.2%

**Q.** `OCc1ccccn1` was tested. Which “activity change, negative = inhibition” value did it give?
**A.** -0.267%

**Q.** `CC(=O)Nc1ccc(S(=O)(=O)Nc2ccc([N+](=O)[O-])cc2)cc1` was tested. Which “activity change, negative = inhibition” value did it give?
**A.** -1%

**Q.** Which “activity change, negative = inhibition” value does the source give for `CC(=O)NCCCCCC(=O)O` here?
**A.** -2.2%

**Q.** For `CN(Cc1ccc(C(C)(C)C)cc1)Cc1cccc2ccccc12`, which “activity change, negative = inhibition” value is on record?
**A.** 6.26%

**Q.** How did the “activity change, negative = inhibition” value turn out when `Nc1ccc(S(=O)(=O)NCc2ccccc2)cc1` was run?
**A.** 0.158%

**Q.** For `Cl/C(=C\n1cncn1)c1ccc(Cl)cc1Cl`, which “activity change, negative = inhibition” value is on record?
**A.** -0.856%

**Q.** For `O=C(N/N=C/c1ccc([N+](=O)[O-])o1)c1ccc(O)cc1`, which “activity change, negative = inhibition” value is on record?
**A.** -17.5%

**Q.** With `CC(=O)N[C@@H](CCC(=O)O)C(=O)O` as the molecule, how does the “activity change, negative = inhibition” value read?
**A.** -1.27%

**Q.** For `NC(=S)N/N=C/c1cccnc1`, which “activity change, negative = inhibition” value is on record?
**A.** 0.957%
